# Data as given in PubChem BioAssay.
# The source made the active and inactive calls.
# Key:
# [1] = tested on: PRMT1 (protein arginine N-methyltransferase 1); assay: small molecules binding arginine methyltransferase PRMT1 – biochemical, small-molecule microarray, 635 nm fluorescence, primary screen (AID 1088); settings: higher = more signal;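 further: binding of Prmt1 protein to compounds spotted on small-molecule microarray slides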
# [2] = growth effects on S. cerevisiae YJM789 – YJM789 clinical isolate, OD600, 24 h, basal, primary screen (AID 1089); settings: higher = more signal, called active from +8 up or from −8 down;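 further: growth of clinical yeast isolate S. cerevisiae YJM 789 seeded 1000 cells per well; test concentration not given here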
# [3] = S. pombe growth modifiers, basal conditions – strain 972, OD600, 24 h, no modulator, primary screen (AID 1090);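 further: basal condition with compound alone and no growth modifier present; test concentration not given here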; settings: S. pombe 972 growth, higher = more signal, called active from +8 up or from −8 down
# [4] = budding yeast growth modifiers under rapamycin – strain BY4716, OD600, 96 h, primary screen (AID 1091); further: test concentration not given here; settings: S. cerevisiae BY4716 + rapamycin, higher = more signal, called active from +8 up or from −8 down
# [5] = molecular target: Torsin-1A-interacting protein 2 (Homo sapiens) (UniProt Q8NFQ8); assay: small molecules binding lysate-expressed LULL1 – cell lysate, human LULL1 lysate, 635/667 nm fluorescence, primary screen (AID 1092); settings: small-molecule microarray, hLULL1 lysate binding, 635 nm fluorescence; higher = more signal;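 further: probe is lysate of COS7 cells overexpressing human LULL1; score merges per-feature 667 nm fluorescence with signal-to-noise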
# [6] = optical density change of DRC41 E. coli – strain DRC41, OD650, 24 h, E. coli filamentation project, primary screen (AID 1093);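 further: MC1000 strain lacking acrAB efflux and sulA so SOS filamentation is blocked; test concentration not given here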; settings: E. coli DRC41 growth, higher = more signal, called active from +8 up or from −8 down
# [7] = probe aLefty2 binding to arrayed compounds – biochemical, biotinylated probe, 635/667 nm fluorescence, primary screen (AID 1094); settings: small-molecule microarray, higher = more signal;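 further: score merges spot fluorescence near 667 nm with spot signal-to-noise ratio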
# [8] = tested on: Noggin (protein binding on small-molecule microarray); assay: small molecules binding Noggin protein – biochemical, 635/667 nm fluorescence, primary screen (AID 1095); settings: 635 nm fluorescence, higher = more signal;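 further: score merges 667 nm feature fluorescence with signal to noise over triplicate slides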
# [9] = molecular target: Neurogenic locus notch homolog protein 3 (Homo sapiens) (UniProt Q9UM47); assay: small molecules binding NOTCH3 protein – biochemical, 635/667 nm fluorescence, primary screen (AID 1096); settings: small-molecule microarray, 635 nm fluorescence, higher = more signal
# [10] = probe aEGFR binding to arrayed compounds – biochemical, biotinylated probe, 635/667 nm fluorescence, primary screen (AID 1097); settings: small-molecule microarray, higher = more signal;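 further: probe is a biotinylated anti-EGFR antibody binding compounds printed on slides; score combines fluorescence near 667 nm and signal to noise of each spot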
# Chain of Neurogenic locus notch homolog protein 3 (Homo sapiens) (Q9UM47 whole entry, looked up): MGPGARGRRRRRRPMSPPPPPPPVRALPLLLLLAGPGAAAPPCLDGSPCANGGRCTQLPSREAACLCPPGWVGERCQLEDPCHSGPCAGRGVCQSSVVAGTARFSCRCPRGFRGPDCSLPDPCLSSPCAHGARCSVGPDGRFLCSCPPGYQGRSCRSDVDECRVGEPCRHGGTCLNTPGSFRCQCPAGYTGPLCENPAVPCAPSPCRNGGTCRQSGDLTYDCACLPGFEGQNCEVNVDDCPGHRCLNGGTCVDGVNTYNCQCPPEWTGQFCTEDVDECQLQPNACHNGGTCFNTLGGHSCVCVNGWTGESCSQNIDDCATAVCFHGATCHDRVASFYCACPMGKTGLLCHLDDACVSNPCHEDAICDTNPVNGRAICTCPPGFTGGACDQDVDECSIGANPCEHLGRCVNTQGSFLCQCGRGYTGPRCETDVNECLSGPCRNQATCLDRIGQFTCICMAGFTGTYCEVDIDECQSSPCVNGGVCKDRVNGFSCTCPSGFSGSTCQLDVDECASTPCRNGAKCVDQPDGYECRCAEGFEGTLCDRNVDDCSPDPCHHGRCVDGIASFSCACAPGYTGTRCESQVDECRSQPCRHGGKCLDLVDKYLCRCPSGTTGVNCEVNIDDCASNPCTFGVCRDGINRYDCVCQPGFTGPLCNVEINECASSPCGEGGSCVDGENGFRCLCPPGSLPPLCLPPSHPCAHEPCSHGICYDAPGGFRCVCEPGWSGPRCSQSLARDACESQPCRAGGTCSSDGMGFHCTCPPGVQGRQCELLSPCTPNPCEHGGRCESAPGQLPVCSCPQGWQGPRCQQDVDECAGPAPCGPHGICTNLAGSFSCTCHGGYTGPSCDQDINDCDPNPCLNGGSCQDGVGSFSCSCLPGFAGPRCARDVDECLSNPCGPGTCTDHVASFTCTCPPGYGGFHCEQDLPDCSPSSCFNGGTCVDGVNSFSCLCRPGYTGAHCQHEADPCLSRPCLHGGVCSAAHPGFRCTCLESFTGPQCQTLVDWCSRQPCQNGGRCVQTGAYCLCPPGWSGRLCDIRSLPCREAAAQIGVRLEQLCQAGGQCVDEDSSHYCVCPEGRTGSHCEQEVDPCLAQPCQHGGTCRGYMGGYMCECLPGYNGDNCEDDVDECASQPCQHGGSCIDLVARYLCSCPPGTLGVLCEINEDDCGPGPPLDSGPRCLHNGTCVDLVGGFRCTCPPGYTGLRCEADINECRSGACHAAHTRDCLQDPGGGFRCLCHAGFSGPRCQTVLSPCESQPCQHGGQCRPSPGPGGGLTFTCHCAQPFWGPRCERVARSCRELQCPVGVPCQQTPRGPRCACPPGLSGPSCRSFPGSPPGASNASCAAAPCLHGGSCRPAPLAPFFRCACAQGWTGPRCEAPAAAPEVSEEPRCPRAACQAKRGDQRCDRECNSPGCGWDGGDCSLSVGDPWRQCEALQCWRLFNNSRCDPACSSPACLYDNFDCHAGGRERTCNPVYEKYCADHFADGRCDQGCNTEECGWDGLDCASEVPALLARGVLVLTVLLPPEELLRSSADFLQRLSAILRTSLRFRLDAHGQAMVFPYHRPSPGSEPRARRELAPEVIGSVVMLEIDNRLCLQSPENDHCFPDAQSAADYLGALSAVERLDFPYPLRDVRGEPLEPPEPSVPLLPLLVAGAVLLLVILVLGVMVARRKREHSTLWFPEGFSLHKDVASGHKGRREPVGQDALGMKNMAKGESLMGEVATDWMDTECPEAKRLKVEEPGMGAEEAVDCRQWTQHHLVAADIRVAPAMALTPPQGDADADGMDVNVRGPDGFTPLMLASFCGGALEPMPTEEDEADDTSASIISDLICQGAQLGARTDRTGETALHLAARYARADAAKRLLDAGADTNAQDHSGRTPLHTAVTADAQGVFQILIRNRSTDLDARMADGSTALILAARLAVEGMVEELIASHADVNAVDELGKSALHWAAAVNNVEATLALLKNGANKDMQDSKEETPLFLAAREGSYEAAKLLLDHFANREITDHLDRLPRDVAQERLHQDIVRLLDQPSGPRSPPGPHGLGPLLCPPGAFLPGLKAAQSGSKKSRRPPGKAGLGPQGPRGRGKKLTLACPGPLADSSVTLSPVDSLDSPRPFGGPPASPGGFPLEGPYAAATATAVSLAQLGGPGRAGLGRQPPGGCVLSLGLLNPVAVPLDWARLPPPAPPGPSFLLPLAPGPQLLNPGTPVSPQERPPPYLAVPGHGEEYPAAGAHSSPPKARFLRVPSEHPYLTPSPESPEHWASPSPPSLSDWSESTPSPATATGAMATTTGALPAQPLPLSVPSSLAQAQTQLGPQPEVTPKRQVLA
# Chain of Torsin-1A-interacting protein 2 (Homo sapiens) (Q8NFQ8 whole entry, looked up): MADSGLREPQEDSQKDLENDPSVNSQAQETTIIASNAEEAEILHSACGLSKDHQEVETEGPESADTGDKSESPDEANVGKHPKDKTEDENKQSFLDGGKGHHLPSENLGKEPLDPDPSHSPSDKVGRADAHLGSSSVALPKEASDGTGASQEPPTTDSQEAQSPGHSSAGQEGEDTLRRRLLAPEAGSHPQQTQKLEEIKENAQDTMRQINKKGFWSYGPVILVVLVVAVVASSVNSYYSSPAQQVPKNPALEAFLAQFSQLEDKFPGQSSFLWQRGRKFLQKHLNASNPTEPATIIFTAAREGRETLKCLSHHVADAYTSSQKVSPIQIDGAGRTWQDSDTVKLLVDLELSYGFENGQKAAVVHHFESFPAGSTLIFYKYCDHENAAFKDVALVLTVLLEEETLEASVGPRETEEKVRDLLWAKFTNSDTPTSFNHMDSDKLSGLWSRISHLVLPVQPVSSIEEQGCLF
SMILES,composite z-score [1],z-score [2],z-score [3],z-score [4],composite z-score [5],z-score [6],composite z-score [7],composite z-score [8],composite z-score [9],composite z-score [10]
O=C1NC(=O)C2C1C=CC(C(O)c1cccs1)N2Nc1ccccn1 (stereo not given),0.394,0.378 (inactive),-0.31 (inactive),0.206 (inactive),1.12,-0.248 (inactive),0.305,0.0671,0.242,0.119
O=C(CS)NCCCCCCNC(=O)[C@H]1C[C@H]2C(=O)N3CCC[C@H]3C(=O)N2[C@H]1c1ccc(O)cc1,1.42,-0.637 (inactive),0.0932 (inactive),0.369 (inactive),2.22,-0.506 (inactive),-0.0845,1.21,0.905,-0.208
Cc1ccc(S[C@]2(C(=O)NCC(C)C)CC(=O)N(Cc3ccccc3)[C@@H]2c2ccc(CO)cc2)cc1,0.744,-1.14 (inactive),-1.14 (inactive),-0.256 (inactive),1.86,-0.579 (inactive),0.189,-0.779,-0.331,-0.236
CCCCCN1CC=CC23O[C@@H]4C=CCCOC(=O)C4[C@H]2C(=O)N(CCCO)[C@@H]3C1=O (stereo not given in full),0.229,0.0103 (inactive),-1.3 (inactive),-0.506 (inactive),-0.651,2.22 (inactive),-0.257,-0.272,0.0424,-0.223
COc1ccc([Si](C)(C)[C@H]2[C@H](CCO)O[C@@]3(C(=O)N(Cc4cccc(N5C(=O)c6cccc7cccc5c67)c4)c4ccccc43)[C@@H]2C)cc1,1.16,2.05 (inactive),1.23 (inactive),36.9 (active),2.1,0.879 (inactive),-0.205,0.492,0.344,-0.225
O=P(NCC1(CC2(c3ccccc3)CO2)CC1)(c1ccccc1)c1ccccc1 (stereo not given),-0.878,-0.468 (inactive),1.08 (inactive),0.236 (inactive),3.14,0.31 (inactive),-0.132,-1.44,-1.19,-0.207
C=CC[C@]1(C(=O)NCCN2CCOCC2)N=C(c2ccc(OCCCO)cc2)O[C@H]1c1ccccc1N=[N+]=[N-],1.58,-0.941 (inactive),-1.41 (inactive),-0.523 (inactive),3,1.74 (inactive),0.432,0.0879,0.991,0.509
O=C1[C@H]2C=C(Br)[C@H](C[C@@H]2OCCOCCO)[C@@]12CO2,-0.223,0.85 (inactive),0.397 (inactive),1.19 (inactive),0.0385,-0.922 (inactive),-0.111,0.595,0.235,0.0974
COCCCNC(=O)[C@@]1(Cc2ccccc2I)c2ccccc2C(=O)N(Cc2ccccc2)[C@H]1c1ccc(CO)cc1,0.96,0.411 (inactive),0.512 (inactive),0.951 (inactive),1.62,0.0006 (inactive),-0.204,-1.27,-1.37,-0.302
O=C1O[C@@H](c2ccccc2)[C@@H](c2ccccc2)N2[C@@H](c3ccc(O)cc3)[C@]3(C(=O)Nc4ccc(C#CCCO)cc43)[C@@H](C(=O)N3CCCCCCC3)[C@H]12,1.55,0.36 (inactive),0.67 (inactive),1.51 (inactive),3.5,-0.306 (inactive),1.26,1.48,0.939,0.079
Cc1ccc(S[C@]2(C(=O)NCc3ccccc3)CC(=O)N(Cc3cc(C(F)(F)F)cc(C(F)(F)F)c3)[C@@H]2c2ccc(CO)cc2)cc1,1.34,1.04 (inactive),-0.27 (inactive),0.521 (inactive),1.94,-0.764 (inactive),-0.225,0.0043,-0.132,-0.325
C=CCC(OC(C)=O)[C@@H]1[C@@H](N(Cc2cc3ccccc3o2)C(=O)c2cccc3ccccc23)c2cc(OCCCO)ccc2N1C(=O)Cc1ccc(OC)cc1 (stereo not given in full),0.21,-0.0559 (inactive),-0.28 (inactive),0.351 (inactive),1.33,-0.829 (inactive),-0.0745,0.342,-0.351,-0.0967
COCCOC(=O)N1C(=O)[C@@]2(c3cc(C#Cc4ccc(OC)cc4)ccc31)[C@H](c1ccc(OCCO)cc1)N1[C@H](c3ccccc3)[C@H](c3ccccc3)OC(=O)[C@H]1[C@@H]2C(=O)N1CCc2cc(OC)c(OC)cc2C1,1.56,2.81 (inactive),1.39 (inactive),7.07 (inactive),0.434,1.56 (inactive),-0.202,1.28,1.12,-0.02
[N-]=[N+]=NCc1ccccc1[C@@H]1OC(c2ccc(OCCCO)cc2)=N[C@]1(Cc1ccccc1N=[N+]=[N-])C(N)=O,1.55,-0.0556 (inactive),-1.33 (inactive),-0.91 (inactive),3.29,0.43 (inactive),0.361,0.37,1.04,0.171
